For some of these results: Entries with a potency or affinity are not part of this list.
Legend:
Set-up in all cases: scale not given: direction of the effect not stated beside the values
[1] = biological target: Protein translocase subunit SecA (Escherichia coli (strain K12)) (UniProt P10408); test: Assay to Identify E. coli SecA ATPase Inhibitors; format: functional; conditions: 30 µM
[2] = biological target: T1, Ubiquitin-activating enzyme e1, putative (Leishmania donovani (strain BPK282A1)) (UniProt E9BSI1); test: Leishmania donovani Ubiquitin Activating Enzyme (LdE1); format: functional; conditions: 30 µM
T1 sequence (whole entry): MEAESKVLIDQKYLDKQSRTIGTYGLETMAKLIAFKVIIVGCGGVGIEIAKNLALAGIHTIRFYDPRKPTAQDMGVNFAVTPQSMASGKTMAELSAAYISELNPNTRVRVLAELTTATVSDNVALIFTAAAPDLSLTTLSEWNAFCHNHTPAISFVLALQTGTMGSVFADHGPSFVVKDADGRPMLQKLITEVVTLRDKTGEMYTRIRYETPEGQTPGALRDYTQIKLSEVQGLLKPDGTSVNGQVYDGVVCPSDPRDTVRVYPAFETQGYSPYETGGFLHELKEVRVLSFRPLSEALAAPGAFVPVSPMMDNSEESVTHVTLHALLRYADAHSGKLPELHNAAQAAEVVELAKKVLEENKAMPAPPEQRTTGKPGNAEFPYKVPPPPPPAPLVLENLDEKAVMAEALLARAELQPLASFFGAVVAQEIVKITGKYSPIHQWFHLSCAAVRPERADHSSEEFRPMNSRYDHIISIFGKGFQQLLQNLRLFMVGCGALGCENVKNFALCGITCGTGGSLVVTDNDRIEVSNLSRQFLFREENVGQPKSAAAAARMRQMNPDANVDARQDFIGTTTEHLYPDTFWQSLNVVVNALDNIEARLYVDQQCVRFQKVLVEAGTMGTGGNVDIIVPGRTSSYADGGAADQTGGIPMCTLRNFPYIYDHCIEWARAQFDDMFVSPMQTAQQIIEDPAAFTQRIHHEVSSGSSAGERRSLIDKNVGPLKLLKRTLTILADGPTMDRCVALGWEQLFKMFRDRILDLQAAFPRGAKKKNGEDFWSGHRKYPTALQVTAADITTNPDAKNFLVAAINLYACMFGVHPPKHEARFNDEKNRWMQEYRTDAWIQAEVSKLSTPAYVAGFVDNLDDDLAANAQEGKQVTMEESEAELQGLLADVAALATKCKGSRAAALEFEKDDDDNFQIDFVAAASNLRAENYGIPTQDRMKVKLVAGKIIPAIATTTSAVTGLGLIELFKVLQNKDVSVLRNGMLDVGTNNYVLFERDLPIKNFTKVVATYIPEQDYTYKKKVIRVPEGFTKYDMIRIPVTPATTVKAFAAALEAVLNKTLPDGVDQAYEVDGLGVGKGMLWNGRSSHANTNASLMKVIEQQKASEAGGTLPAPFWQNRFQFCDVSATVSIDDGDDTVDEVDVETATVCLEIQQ

[3] = biological target: AMP-activated protein kinase, AMPK (Homo sapiens) (UniProt P54646+O43741+P54619+Q9UGJ0+Q9Y478+Q13131+Q9UGI9); test: AMP-dependent Kinase enzyme assay. An in vitro enzyme assay that detects ADP turnover that is directly proportional to AMPK activity. This uses naive AMPK that is activated during the assay with MK-8722; format: functional; conditions: 30 µM
[4] = biological target: Sialic acid-binding Ig-like lectin 9 (Homo sapiens) (UniProt Q9Y336); test: Hs-Siglec9 ALPHAscreen SOP 20170721; conditions: 10 µM
Sialic acid-binding Ig-like lectin 9 (Homo sapiens), sequence (Q9Y336 whole entry): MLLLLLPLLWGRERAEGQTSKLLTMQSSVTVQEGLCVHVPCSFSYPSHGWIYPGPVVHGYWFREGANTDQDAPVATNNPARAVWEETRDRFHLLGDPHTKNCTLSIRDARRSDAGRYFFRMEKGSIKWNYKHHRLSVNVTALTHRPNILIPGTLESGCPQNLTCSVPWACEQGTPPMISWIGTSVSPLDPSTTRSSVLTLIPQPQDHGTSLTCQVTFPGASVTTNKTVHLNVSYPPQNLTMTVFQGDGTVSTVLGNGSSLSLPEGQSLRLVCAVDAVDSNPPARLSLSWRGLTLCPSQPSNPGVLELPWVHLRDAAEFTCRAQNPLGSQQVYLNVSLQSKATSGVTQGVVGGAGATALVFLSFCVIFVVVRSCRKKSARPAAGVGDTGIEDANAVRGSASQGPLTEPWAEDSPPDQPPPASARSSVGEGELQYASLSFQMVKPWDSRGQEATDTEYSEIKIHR

Trypanosoma cruzi = test: Trypanosoma cruzi phosphomannomutase and mannose-1-phosphate guanylyltransferase assay; format: functional; conditions: 10 µM
[5] = biological target: T2, Arginase-2, mitochondrial (Homo sapiens) (UniProt P78540); test: in vitro enzyme assay to detect the production of urea directly proportional to the activity of Arginase II; format: functional; conditions: 33.3 µM; further: in the data most compounds retested in dose-response had high values
T2 sequence (whole entry): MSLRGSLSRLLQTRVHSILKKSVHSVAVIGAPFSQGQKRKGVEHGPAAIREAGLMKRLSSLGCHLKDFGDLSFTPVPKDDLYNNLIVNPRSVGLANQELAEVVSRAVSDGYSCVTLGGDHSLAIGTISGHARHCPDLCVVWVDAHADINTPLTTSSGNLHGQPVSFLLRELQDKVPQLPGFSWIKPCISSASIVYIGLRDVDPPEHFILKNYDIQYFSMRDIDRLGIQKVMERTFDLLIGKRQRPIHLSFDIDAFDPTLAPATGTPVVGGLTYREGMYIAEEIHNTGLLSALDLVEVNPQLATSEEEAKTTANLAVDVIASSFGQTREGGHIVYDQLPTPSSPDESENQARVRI

[6] = biological target: T3, Proteasome subunit beta (Trypanosoma cruzi) (UniProt O96673); test: Trypanosoma cruzi proteasome chymotrypsin-like activity (TcProtChymo) assay.; further: in the data most compounds retested in dose-response had high values; format: functional; conditions: 9.37 µM
T3 sequence (whole entry): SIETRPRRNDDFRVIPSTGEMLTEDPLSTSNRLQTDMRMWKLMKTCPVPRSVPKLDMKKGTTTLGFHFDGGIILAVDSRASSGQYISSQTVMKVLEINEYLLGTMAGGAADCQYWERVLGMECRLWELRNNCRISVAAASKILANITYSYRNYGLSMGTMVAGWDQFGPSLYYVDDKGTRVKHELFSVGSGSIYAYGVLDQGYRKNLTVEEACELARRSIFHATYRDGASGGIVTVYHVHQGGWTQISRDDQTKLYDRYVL

Homo sapiens = species: Homo sapiens; test: To identify inhibition of the IFN signalling (Jak-Stat) pathway via expression of an eGFP reporter gene under the control of an IFN-stimulated response element (ISRE) containing MxA promoter.; format: functional; conditions: 30 µM
[7] = biological target: T4, Tyrosyl-tRNA synthetase, putative (Trypanosoma cruzi (strain CL Brener)) (UniProt Q4DSP6); test: Trypanosoma cruzi tyrosyl tRNA synthetase (TcYRS) _High Tyrosine SOP; format: functional; conditions: 30 µM; further: in the data most compounds retested in dose-response had high values
T4 sequence (whole entry): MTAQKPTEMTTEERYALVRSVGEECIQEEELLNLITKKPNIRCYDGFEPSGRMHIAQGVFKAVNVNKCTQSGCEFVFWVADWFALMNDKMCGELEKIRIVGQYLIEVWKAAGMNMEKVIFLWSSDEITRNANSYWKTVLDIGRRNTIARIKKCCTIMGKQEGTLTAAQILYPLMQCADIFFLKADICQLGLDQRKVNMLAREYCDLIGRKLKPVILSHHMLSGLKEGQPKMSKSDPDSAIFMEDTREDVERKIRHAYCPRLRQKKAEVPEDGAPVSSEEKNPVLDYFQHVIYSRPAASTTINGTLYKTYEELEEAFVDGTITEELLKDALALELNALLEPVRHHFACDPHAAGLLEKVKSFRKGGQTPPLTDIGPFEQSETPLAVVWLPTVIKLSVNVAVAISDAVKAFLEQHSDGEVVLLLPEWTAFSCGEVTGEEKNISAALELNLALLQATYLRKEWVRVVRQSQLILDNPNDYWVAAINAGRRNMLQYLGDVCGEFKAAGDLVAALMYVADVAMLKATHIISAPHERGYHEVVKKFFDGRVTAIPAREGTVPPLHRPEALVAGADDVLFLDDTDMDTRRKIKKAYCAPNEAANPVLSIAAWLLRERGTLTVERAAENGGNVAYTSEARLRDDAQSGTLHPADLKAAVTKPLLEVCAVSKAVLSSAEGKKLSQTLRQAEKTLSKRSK

[8] = biological target: T4, Tyrosyl-tRNA synthetase, putative (Trypanosoma cruzi (strain CL Brener)); test: Trypanosoma cruzi tyrosyl tRNA synthetase (TcYRS) SOP; format: functional; conditions: 30 µM
[9] = biological target: Chromo domain-containing protein 1 (Saccharomyces cerevisiae (strain ATCC 204508 / S288c) (Baker's yeast)) (UniProt P32657); test: ScCHD-1 Enzyme Inhibition Assay; format: functional; conditions: 30 µM; further: in the data most compounds retested in dose-response had high values
Chromo domain-containing protein 1 (Saccharomyces cerevisiae (strain ATCC 204508 / S288c) (Baker's yeast)), sequence (P32657 whole entry, the tested form may be a part): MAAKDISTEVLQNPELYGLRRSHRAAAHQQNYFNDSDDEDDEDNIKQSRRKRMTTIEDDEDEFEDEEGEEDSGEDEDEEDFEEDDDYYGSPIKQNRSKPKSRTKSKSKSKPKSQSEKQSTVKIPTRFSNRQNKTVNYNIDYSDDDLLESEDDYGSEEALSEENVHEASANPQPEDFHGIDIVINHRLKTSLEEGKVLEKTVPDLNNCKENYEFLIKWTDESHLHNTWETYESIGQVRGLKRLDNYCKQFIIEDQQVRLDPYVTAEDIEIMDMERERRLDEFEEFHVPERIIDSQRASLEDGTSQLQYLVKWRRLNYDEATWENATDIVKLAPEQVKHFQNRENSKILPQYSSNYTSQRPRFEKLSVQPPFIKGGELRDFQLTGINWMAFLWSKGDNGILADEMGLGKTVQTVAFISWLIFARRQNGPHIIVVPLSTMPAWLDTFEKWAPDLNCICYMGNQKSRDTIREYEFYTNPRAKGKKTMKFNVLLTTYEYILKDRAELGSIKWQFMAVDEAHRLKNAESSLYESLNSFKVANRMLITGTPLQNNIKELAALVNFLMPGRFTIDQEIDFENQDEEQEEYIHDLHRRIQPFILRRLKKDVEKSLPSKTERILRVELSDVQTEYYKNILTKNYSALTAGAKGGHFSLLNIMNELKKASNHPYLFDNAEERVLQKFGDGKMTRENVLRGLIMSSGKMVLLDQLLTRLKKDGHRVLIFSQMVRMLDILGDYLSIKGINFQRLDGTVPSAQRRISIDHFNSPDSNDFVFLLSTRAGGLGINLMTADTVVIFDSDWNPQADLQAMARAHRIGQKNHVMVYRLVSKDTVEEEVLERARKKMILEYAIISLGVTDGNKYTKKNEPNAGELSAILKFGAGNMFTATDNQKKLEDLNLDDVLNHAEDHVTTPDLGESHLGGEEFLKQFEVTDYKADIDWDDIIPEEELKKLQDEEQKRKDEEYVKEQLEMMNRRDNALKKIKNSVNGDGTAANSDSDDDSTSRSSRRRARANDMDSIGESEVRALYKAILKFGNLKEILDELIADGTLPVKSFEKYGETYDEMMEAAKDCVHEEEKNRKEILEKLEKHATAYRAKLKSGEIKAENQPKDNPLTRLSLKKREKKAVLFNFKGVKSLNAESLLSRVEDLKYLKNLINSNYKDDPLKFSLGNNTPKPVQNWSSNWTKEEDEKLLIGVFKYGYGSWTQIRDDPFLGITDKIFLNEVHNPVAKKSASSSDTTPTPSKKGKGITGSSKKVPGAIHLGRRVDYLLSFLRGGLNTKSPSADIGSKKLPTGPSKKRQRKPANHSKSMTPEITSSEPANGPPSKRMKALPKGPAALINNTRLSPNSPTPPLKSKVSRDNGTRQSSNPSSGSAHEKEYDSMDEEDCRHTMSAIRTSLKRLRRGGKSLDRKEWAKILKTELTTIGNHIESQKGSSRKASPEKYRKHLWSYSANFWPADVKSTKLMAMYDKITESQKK

Protein translocase subunit SecA (Escherichia coli (strain K12)), sequence (P10408 whole entry): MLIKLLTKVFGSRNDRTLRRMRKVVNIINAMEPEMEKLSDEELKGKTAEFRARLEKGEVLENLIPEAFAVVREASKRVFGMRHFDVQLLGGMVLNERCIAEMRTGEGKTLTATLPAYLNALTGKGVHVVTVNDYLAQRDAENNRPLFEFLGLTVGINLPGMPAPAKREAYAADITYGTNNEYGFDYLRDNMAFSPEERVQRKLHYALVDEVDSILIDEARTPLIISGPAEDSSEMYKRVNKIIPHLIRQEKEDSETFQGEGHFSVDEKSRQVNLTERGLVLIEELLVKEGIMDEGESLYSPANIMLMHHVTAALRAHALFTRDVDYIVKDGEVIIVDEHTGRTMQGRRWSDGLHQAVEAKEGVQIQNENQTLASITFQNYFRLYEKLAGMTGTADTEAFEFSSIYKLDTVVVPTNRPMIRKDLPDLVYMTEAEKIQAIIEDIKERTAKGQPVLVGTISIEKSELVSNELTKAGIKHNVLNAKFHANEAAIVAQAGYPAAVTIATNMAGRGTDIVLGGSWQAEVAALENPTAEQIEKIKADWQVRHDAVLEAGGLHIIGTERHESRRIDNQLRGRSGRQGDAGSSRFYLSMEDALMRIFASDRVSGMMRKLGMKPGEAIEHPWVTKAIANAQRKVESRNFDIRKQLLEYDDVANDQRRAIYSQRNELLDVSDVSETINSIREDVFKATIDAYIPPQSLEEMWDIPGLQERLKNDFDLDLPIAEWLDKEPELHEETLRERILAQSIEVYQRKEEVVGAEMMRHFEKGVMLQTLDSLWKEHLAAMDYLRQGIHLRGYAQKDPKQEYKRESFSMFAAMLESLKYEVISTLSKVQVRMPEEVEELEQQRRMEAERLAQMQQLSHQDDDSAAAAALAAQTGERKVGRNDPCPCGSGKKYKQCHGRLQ

SMILES	Percent Effect [1] [%]	Percent Effect [2] [%]	Percent Effect [3] [%]	Percent Effect [4] [%]	Percent Effect (Trypanosoma cruzi) [%]	Percent Effect [5] [%]	Percent Effect [6] [%]	Percent Effect (Homo sapiens) [%]	Percent Effect [7] [%]	Percent Effect [8] [%]	Percent Effect [9] [%]
Cc1cnn(C2CCCN(C(=O)c3cccc(Cn4ccnc4)c3)C2)c1 (stereo unspecified)	-1.7	13.9	-5.85	-7.26	2.36	-4.09	17.3	25.8	1.04	10.1	-30.4
CNc1cc(CNC(=O)c2ccccc2)nc(-c2ccncc2)n1	-5.75	9.46	9.36	-2.66	3.56	-71.7	15.8	1.41	5.38	14.3	-13.8
Cc1noc(C(C)N2CCN(CC(=O)N3CCOCC3)CC2)n1 (stereo unspecified)	-5.15	10.5	-3.04	-5.34	5.55	-4.73	-3.93	-8.61	2.13	10.4	-15.2
Cc1cn(CC(=O)NC2CCN(S(C)(=O)=O)CC2)c2ccccc12	-4.19	0	0.231	-6.08	-2.44	1.74	3.18	0.23	2.15	8.64	-4.9
CN(c1ccncn1)C1CC2(CCN(C(=O)CCc3cccs3)C2)C1 (stereo unspecified)	-3.27	1.35	6.25	8.01	5.34	-1.16	1.87	39.7	5.38	6.49	-4.42
Cc1cnc(N2CCn3cc(CNC(=O)CC4CC4)nc3C2)nc1	-3.53	-2.67	7.96	-5.68	-2.76	2.1	-6.78	10.1	-8.51	-16.7	-5.33
CN1CCCC(c2cccc(Cc3ccccc3Cl)n2)C1 (stereo unspecified)	-3.49	-4.05	7.5	3.2	1.38	-3.48	1.72	5.26	2.15	1.3	-7.93
CC(OCC1CC1)C(=O)N1CCCN(Cc2cnn(C)c2)CC1 (stereo unspecified)	1.55	31.6	-0.358	-2.42	-1.95	-9.25	21.6	6.99	5.21	17.7	-21.4
Cc1nc(C)n(CC2CCCN(c3ncnc4sccc34)C2)n1 (stereo unspecified)	-2.59	13.5	-5.88	-5.07	-6.32	0.401	9.91	65.9	6.4	16.1	-6.06
CCn1c(C(=O)N2CCN(CC(C)O)CC2)cc2ccccc21 (stereo unspecified)	-8.12	7.79	-6.74	7.69	10.1	-1.78	6.42	-0.229	3.88	21.9	-10.6
CCS(=O)(=O)N1CCc2c(CN(C)Cc3ccco3)cncc2C1	-1.78	-2.67	2.28	4.22	-3.86	-1.61	11.3	-0.516	-2.08	5	-3.58
